{"source": "PubChem BioAssay (NCATS)", "note": "Records with an inconclusive call do not appear. A call without a number means that no potency is given here. Active and inactive are the calls of the source. Calls follow the shape of the dose curve; as a rule, active = well fitted cell-killing curve with a large enough effect; inconclusive = small, poorly fitted or top-dose-only effect, or effect the other way; inactive = no such curve, though single readings can be large or run the other way. Potency is read from the fitted curve at half-maximal effect."}
{"test": "qHTS of pediatric cancer cell lines to identify multiple opportunities for drug repurposing: Confirmatory screen for Rh30 cells (AID 1347126); also: nearly all actives have a fitted effect of over 55% in size", "details": "Rh30 rhabdomyosarcoma cell viability; series mostly up to 45.9 µM", "excerpt": "Drug repurposing or repositioning has been offered as a strategy for drug development in oncology programs. This approach has special potential for childhood cancers and other rare or orphan diseases, where the expected return on new drug development has been a disincentive to pharmaceuticals.\nIn this project we exploit the poly-pharmacology of drugs to discover new indications via phenotypic screening of a panel of 19 well-characterized cell lines derived from solid tumors seen in children and adolescents. The goal is to identify approved drugs with previously unrecognized anticancer properties that has the potential to reveal new mechanisms and biological processes involved in carcinogenesis or drug resistance. We employed a titration-based paradigm (quantitative high-throughput screening or qHTS), where all compounds were tested at multiple concentrations for their effect on cell viability. Concentration-response curves (CRCs) were derived directly from the primary screen, and both potency and efficacy values were used to identify compounds with robust bioactivity profiles. We screened the NIH Chemical Genomics Center (NCGC) Pharmaceutical Collection (NPC) and Mechanism Interrogation Plate (MIPE) small molecule collections of approved and investigational compounds against these cell lines; and measured metabolically active cells after 48 hours of compound treatment as a proxy for cell viability.\nAssay Submitter: Nathalia J. Martinez, National Center for Advancing Translational Sciences, National Institutes of Health, Rockville, MD, USA; email: natalia.martinez@nih.gov\n[1] Shen, M et al. Quantitative high-throughput phenotypic screening of pediatric cancer cell lines identifies multiple opportunities for drug repurposing. Oncotarget 2017 Dec 19;9(4):4758-4772. PMID 29435139.\nThe cells were obtained from University of North Carolina (UNC), Pediatric Preclinical Testing Program (PPT), and Coriell Institute (CI).\nqHTS cell viability assay:\nCells were assayed in growth media at a density of 500-1,000 cells/well. Five microliters of cells were dispensed into 1,536-well, white, solid-bottom, TC-treated plates (Greiner Bio One) using a multidrop dispenser and incubated at 37 degrees C, 5% CO2, under a humidified atmosphere for 5 hours. Twenty-three nanoliters of compounds and controls (neutral control DMSO or positive control bortezomib at final concentration of 2.3 µM) were subsequently transferred by Kalypsys pintool. For primary screens, the MIPE collection was tested at 11-point dilutions (final concentrations range from 0.78 nM to 46 µM) and the NPC collection at 8-point dilutions (final concentrations range from 0.59 nM to 46 µM). Compounds tested in follow-up screens were assayed at 11-point dilutions. Cells were incubated for 48 hours, followed by addition of 3 µL of CellTiter-Glo (Promega). After a 15 min incubation at room temperature, samples were analyzed for luminescence intensity using a ViewLux High-throughput CCD imager equipped with clear filters."}
{"smiles": "Cc1nc(Nc2ncc(C(=O)Nc3c(C)cccc3Cl)s2)cc(N2CCN(CCO)CC2)n1", "Potency": "0.414 µM (active)"}
{"smiles": "Clc1ccc(C(Cn2ccnc2)OCc2ccsc2Cl)c(Cl)c1", "note": "(configuration not stated)", "Potency": "inactive"}
{"smiles": "Nc1nc(OCc2ccccc2)c2[nH]cnc2n1", "Potency": "inactive"}
{"smiles": "CC1(C)C(=O)N(CCN2CCC(C(=O)c3ccc(F)cc3)CC2)c2ccccc21", "Potency": "inactive"}
{"smiles": "CCCCc1ccc2nc(NC(=O)OC)[nH]c2c1", "Potency": "9.27 µM (active)"}
{"smiles": "CCN(CC)CCOc1ccc(Nc2ncc3cc(-c4c(Cl)cccc4Cl)c(=O)n(C)c3n2)cc1", "Potency": "7.37 µM (active)"}
{"smiles": "CC(C)C[C@H](NC(=O)[C@H](Cc1ccccc1)NC(=O)c1cnccn1)B(O)O", "Potency": "0.233 µM (active)"}
{"smiles": "CC(S)C(=O)NCC(=O)O", "note": "(configuration not stated)", "Potency": "10.4 µM (active)"}
{"smiles": "Nc1ccn([C@@H]2O[C@H](CO)[C@@H](O)C2O)c(=O)n1", "note": "(some centres not stated)", "Potency": "inactive"}
{"smiles": "Nc1ncn([C@H]2C[C@H](O)[C@@H](CO)O2)c(=O)n1", "Potency": "inactive"}
{"smiles": "Nc1nc(Cl)nc2c1ncn2[C@H]1C[C@H](O)[C@@H](CO)O1", "Potency": "inactive"}
{"smiles": "CCOc1cc(CC(=O)N[C@@H](CC(C)C)c2ccccc2N2CCCCC2)ccc1C(=O)O", "Potency": "inactive"}
{"smiles": "Oc1ccc(-c2nc(-c3ccc(F)cc3)c(-c3ccncc3)[nH]2)cc1", "Potency": "14.7 µM (active)"}
{"smiles": "CCN(CC)C(=S)SSC(=S)N(CC)CC", "Potency": "inactive"}
{"smiles": "CN(C)c1ccc2nc3ccc(=[N+](C)C)cc-3sc2c1", "Potency": "1.17 µM (active)"}
{"smiles": "CCN(CCO)CCCC(C)Nc1ccnc2cc(Cl)ccc12", "note": "(configuration not stated)", "Potency": "inactive"}
{"smiles": "CS(=O)(=O)OCCCCOS(C)(=O)=O", "Potency": "inactive"}
{"smiles": "Cc1ccc(NC(=O)c2ccc(CN3CCN(C)CC3)cc2)cc1Nc1nccc(-c2cccnc2)n1", "Potency": "inactive"}
{"smiles": "O=C1c2c(O)cc(O)cc2OC(c2ccc(O)c(O)c2)C1O", "note": "(configuration not stated)", "Potency": "inactive"}
{"smiles": "O=C(CCc1ccc(O)cc1)c1c(O)cc(O)cc1O", "Potency": "inactive"}
{"smiles": "Cc1cc(C2CCCCC2)n(O)c(=O)c1", "Potency": "8.27 µM (active)"}
{"smiles": "CC(=O)O[C@H]1C(=O)[C@@]2(C)C([C@H](OC(=O)c3ccccc3)[C@]3(O)C[C@H](OC(=O)[C@H](O)[C@@H](NC(=O)c4ccccc4)c4ccccc4)C(C)=C1C3(C)C)[C@]1(OC(C)=O)CO[C@@H]1C[C@@H]2O", "note": "(some centres not stated)", "Potency": "inactive"}
